According to PubChem BioAssay AID1159580 (chemical genetic matrix, 2015):
“And” between values parts separate entries of the source, which are not always exact repeats. Identical values can stand only once. The campaign covered roughly 5,500 compounds. About 2,000 (36%) were called active. Roughly 18% stayed inconclusive and do not appear here. Rule as the data show it: active = normalized growth mostly below about 0.91 (no sharp cut-off); inconclusive = no clear call, values can overlap the other calls; inactive = mostly above about 0.92. This is one part of the list.

Assay: chemical genetic growth profiling, strain panel (AID 1159580);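 also: tested at 20 µM; growth read once vehicle control cultures reached saturation at 30 °C; 1 = growth at the plate median or of vehicle wells; lower values mean less growth of the strain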
Conditions: S. cerevisiae deletion strains, growth OD

Measured: normalized growth

COc1cc(O)c2c(c1)C(=O)c1cc(C)cc(O)c1C2=O
active: locus YDR137W, strain rgp1, hits give low values 0.76
inactive: locus YAL013W, strain DEP1, hits give low values 0.991 | locus YAL021C, strain ccr4, hits give low values 0.987 | locus YAL026C, strain drs2, hits give low values 0.997 | locus YAL030W, strain snc1, hits give low values 0.98 | locus YBL061C, strain skt5, hits give low values 0.994 | locus YBR009C, strain hhf1, hits give low values 1 | locus YBR021W, strain FUR4, hits give low values 1.04 | locus YBR023C, strain chs3, hits give low values 0.988 | locus YBR171W, strain sec66, hits give low values 0.995 | locus YBR229C, strain ROT2, hits give low values 1.01 | locus YBR231C, strain swc5, hits give low values 0.993 | locus YBR279W, strain paf1, hits give low values 0.998 | locus YCL011C, strain gbp2, hits give low values 1 | locus YCL016C, strain dcc1, hits give low values 0.98 | locus YCL029C, strain bik1, hits give low values 1 | locus YCL061C, strain MRC1, hits give low values 0.977 | locus YCL069W, strain vba3, hits give low values 0.995 | locus YCR088W, strain abp1, hits give low values 0.993 | locus YDL005C, strain med2, hits give low values 0.971 | locus YDL035C, strain GPR1, hits give low values 0.997 | locus YDL040C, strain nat1, hits give low values 0.99 | locus YDL074C, strain BRE1, hits give low values 0.974 | locus YDL101C, strain DUN1, hits give low values 1 | locus YDL134C, strain PPH21, hits give low values 1 | locus YDL185W, strain tfp1, hits give low values 1 | locus YDL192W, strain arf1, hits give low values 1.01 | locus YDR001C, strain nth1, hits give low values 0.998 | locus YDR069C, strain doa4, hits give low values 0.981 | locus YDR101C, strain arx1, hits give low values 0.986 | locus YDR150W, strain NUM1, hits give low values 1.02 | locus YDR159W, strain sac3, hits give low values 0.965 | locus YDR162C, strain NBP2, hits give low values 0.982 | locus YDR195W, strain ref2 1.01 | locus YDR297W, strain sur2, hits give low values 0.977 | locus YDR318W, strain mcm21, hits give low values 0.971 | locus YDR334W, strain swr1, hits give low values 1 | locus YDR335W, strain msn5, hits give low values 0.99 | locus YDR388W, hits give low values 1 | locus YDR392W, strain spt3, hits give low values 0.95 | locus YDR502C, strain sam2, hits give low values 0.989 | locus YEL003W, strain gim4, hits give low values 0.997 | locus YEL037C, strain rad23, hits give low values 1.01 | locus YEL061C, strain CIN8 (second series), hits give low values 0.995 | locus YER015W, strain faa2, hits give low values 0.999 | locus YER016W, strain bim1, hits give low values 0.976 | locus YER110C, hits give low values 1.01 | locus YER111C, strain swi4, hits give low values 0.987 | locus YER155C, strain BEM2 (second series), hits give low values 0.973 | locus YER155C, strain BEM2, hits give low values 1.01 | locus YER167W, strain BCK2, hits give low values 0.994 | locus YFR010W, strain ubp6, hits give low values 1.02 | locus YGL078C, strain dbp3, hits give low values 1.01 | locus YGL086W, strain mad1, hits give low values 1 | locus YGL167C, strain pmr1, hits give low values 0.977 | locus YGL173C, strain kem1, hits give low values 0.993 | locus YGL227W, strain vid30, hits give low values 1 | locus YGL240W, strain doc1, hits give low values 0.98 | locus YGL248W, strain PDE1, hits give low values 1.01 | locus YGL253W, strain hxk2, hits give low values 1.01 | locus YGR078C, strain PAC10, hits give low values 0.989 | locus YGR135W, strain pre9, hits give low values 0.992 | locus YGR229C, strain SMI1, hits give low values 0.968 | locus YGR252W, strain gcn5, hits give low values 1.06 | locus YHR013C, strain ard1, hits give low values 0.997 | locus YHR027C, strain rpn1, hits give low values 0.999 | locus YHR030C, strain SLT2, hits give low values 1.01 and 1 | locus YHR079C, strain IRE1 (second series), hits give low values 0.981 | locus YHR079C, strain IRE1, hits give low values 1.04 | locus YHR094C, strain hxt1, hits give low values 1 | locus YHR129C, strain ARP1, hits give low values 0.998 | locus YHR142W, strain chs7, hits give low values 1.04 | locus YHR200W, strain rpn10, hits give low values 1 | locus YIL066C, strain RNR3, hits give low values 1.01 | locus YIL073C, strain SPO22, hits give low values 0.991 | locus YIL125W, strain kgd1, hits give low values 0.994 | locus YIR030C, strain dcg1, hits give low values 0.993 | locus YJL092W, strain hpr5, hits give low values 0.997 | locus YJL095W, strain BCK1 (second series), hits give low values 0.972 | locus YJL095W, strain BCK1, hits give low values 0.883 and 0.965 | locus YJL115W, strain asf1, hits give low values 1 | locus YJL129C, strain trk1, hits give low values 0.981 | locus YJL134W, strain LCB3, hits give low values 1.01 | locus YJL154C, strain vps35, hits give low values 0.991 | locus YJL164C, strain tpk1, hits give low values 0.995 | locus YJL166W, strain qcr8, hits give low values 0.989 | locus YJL168C, strain set2, hits give low values 1 | locus YJL187C, strain SWE1 (second series), hits give low values 1 | locus YJL187C, strain SWE1, hits give low values 0.985 | locus YJR043C, strain POL32, hits give low values 1 | locus YJR066W, strain TOR1, hits give low values 0.987
